In PMC8384837, “Expanding the binding specificity for RNA recognition by a PUF domain”:

What follows are sequences tested against PUM1 PUF domain R4-NNV (Homo sapiens, UniProt Q14671 828-1176, H972N;Q975V) (assay: yeast three-hybrid, YBZ-1, SC-Leu-His + 0.5 mM 3-AT, 4 days). Conditions: tags: N-Gal4 AD-HA kept; label: inside an RPR1-promoter hybrid RNA with tandem MS2 sites; ssRNA.
In short: (§1)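 The interaction score is the log change in how often each variant appears, from input to selection. Frequencies came from PCR-amplified, Illumina-sequenced repeat regions of Pumilio-1 PUF domain libraries grown in strain YBZ-1 (LexA–MS2 coat fusion, HIS3 reporter) alongside matching RNA elements. Input plates were SC-Leu and selection plates were SC-Leu-His + 0.5 mM 3-AT, each for four days, and the log2 calculation used a pseudocount of 1 where a variant was absent.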

Chain of PUM1 PUF domain R4-NNV (Q14671 828-1176 H972N/Q975V): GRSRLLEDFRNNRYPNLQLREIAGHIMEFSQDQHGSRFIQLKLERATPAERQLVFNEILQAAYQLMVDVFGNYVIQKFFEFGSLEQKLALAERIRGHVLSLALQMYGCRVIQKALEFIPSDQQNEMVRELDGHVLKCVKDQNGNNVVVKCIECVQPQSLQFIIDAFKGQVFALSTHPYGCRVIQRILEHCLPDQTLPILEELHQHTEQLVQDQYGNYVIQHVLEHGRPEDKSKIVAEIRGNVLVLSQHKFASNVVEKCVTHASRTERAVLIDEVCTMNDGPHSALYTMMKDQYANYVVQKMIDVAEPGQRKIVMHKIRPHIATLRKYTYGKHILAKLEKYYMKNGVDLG

Which binding signal does the source give for “GGCUAGAACUAGUGGAUCCCCCGGCGCCCGGCGGCUCGAGCCCGGGUAAGUGUAAAUAGUCUGCAUGCCGCCGGGCGCCAUGCCUGCAGGUCGACUCUAGAAAACAUG” here?
Its binding signal is 1.31 log2 enrichment (interaction score).

How did the binding signal turn out when “GGCUAGAACUAGUGGAUCCCCCGGCGCCCGGCGGCUCGAGCCCGGGUAAGUGUACAUAGUCUGCAUGCCGCCGGGCGCCAUGCCUGCAGGUCGACUCUAGAAAACAUG” was run?
Its binding signal is 2.48 log2 enrichment (interaction score).

Which binding signal does the source give for “GGCUAGAACUAGUGGAUCCCCCGGCGCCCGGCGGCUCGAGCCCGGGUAAGUGUAUAUAGUCUGCAUGCCGCCGGGCGCCAUGCCUGCAGGUCGACUCUAGAAAACAUG” here?
The binding signal was 3.42 log2 enrichment (interaction score).

These sequences were tested against PUM1 PUF domain R4-PYC (Homo sapiens, UniProt Q14671 828-1176, N971P;H972Y;Q975C) in the same assay as above. Conditions: tags: N-Gal4 AD-HA kept; label: inside an RPR1-promoter hybrid RNA with tandem MS2 sites; ssRNA.
In short: as §1

Chain of PUM1 PUF domain R4-PYC (Q14671 828-1176 N971P/H972Y/Q975C): as the sequence (Q14671 828-1176 H972N/Q975V) above, with N144P, N145Y, V148C counted along it

“GGCUAGAACUAGUGGAUCCCCCGGCGCCCGGCGGCUCGAGCCCGGGUAAGUGUAAAUAGUCUGCAUGCCGCCGGGCGCCAUGCCUGCAGGUCGACUCUAGAAAACAUG” was tested. Which binding signal did it give?
Its binding signal is 7.66 log2 enrichment (interaction score).

Which binding signal does the source give for “GGCUAGAACUAGUGGAUCCCCCGGCGCCCGGCGGCUCGAGCCCGGGUAAGUGUACAUAGUCUGCAUGCCGCCGGGCGCCAUGCCUGCAGGUCGACUCUAGAAAACAUG” here?
The binding signal was 6.68 log2 enrichment (interaction score).

For “GGCUAGAACUAGUGGAUCCCCCGGCGCCCGGCGGCUCGAGCCCGGGUAAGUGUAUAUAGUCUGCAUGCCGCCGGGCGCCAUGCCUGCAGGUCGACUCUAGAAAACAUG”, which binding signal is on record?
The binding signal was 7.49 log2 enrichment (interaction score).

What follows are sequences tested against PUM1 PUF domain R4-VPG (Homo sapiens, UniProt Q14671 828-1176, N971V;H972P;Q975G) in the same assay as above. Conditions: tags: N-Gal4 AD-HA kept; label: inside an RPR1-promoter hybrid RNA with tandem MS2 sites; ssRNA.
In short: as §1

Chain of PUM1 PUF domain R4-VPG (Q14671 828-1176 N971V/H972P/Q975G): as the sequence (Q14671 828-1176 H972N/Q975V) above, with N144V, N145P, V148G counted along it

With “GGCUAGAACUAGUGGAUCCCCCGGCGCCCGGCGGCUCGAGCCCGGGUAAGUGUAAAUAGUCUGCAUGCCGCCGGGCGCCAUGCCUGCAGGUCGACUCUAGAAAACAUG” as the sequence, how does the binding signal read?
The binding signal was 3.14 log2 enrichment (interaction score).

Which binding signal does the source give for “GGCUAGAACUAGUGGAUCCCCCGGCGCCCGGCGGCUCGAGCCCGGGUAAGUGUACAUAGUCUGCAUGCCGCCGGGCGCCAUGCCUGCAGGUCGACUCUAGAAAACAUG” here?
Its binding signal is 2.82 log2 enrichment (interaction score).

For “GGCUAGAACUAGUGGAUCCCCCGGCGCCCGGCGGCUCGAGCCCGGGUAAGUGUAUAUAGUCUGCAUGCCGCCGGGCGCCAUGCCUGCAGGUCGACUCUAGAAAACAUG”, which binding signal is on record?
Its binding signal is 2.52 log2 enrichment (interaction score).

The sequences below were run against PUM1 PUF domain R4-GRC (Homo sapiens, UniProt Q14671 828-1176, N971G;H972R;Q975C) in the same assay as above. Conditions: tags: N-Gal4 AD-HA kept; label: inside an RPR1-promoter hybrid RNA with tandem MS2 sites; ssRNA.
In short: as §1

Chain of PUM1 PUF domain R4-GRC (Q14671 828-1176 N971G/H972R/Q975C): as the sequence (Q14671 828-1176 H972N/Q975V) above, with N144G, N145R, V148C counted along it

Which binding signal does the source give for “GGCUAGAACUAGUGGAUCCCCCGGCGCCCGGCGGCUCGAGCCCGGGUAAGUGUAAAUAGUCUGCAUGCCGCCGGGCGCCAUGCCUGCAGGUCGACUCUAGAAAACAUG” here?
The binding signal was 4.62 log2 enrichment (interaction score).

“GGCUAGAACUAGUGGAUCCCCCGGCGCCCGGCGGCUCGAGCCCGGGUAAGUGUACAUAGUCUGCAUGCCGCCGGGCGCCAUGCCUGCAGGUCGACUCUAGAAAACAUG” was tested. Which binding signal did it give?
The binding signal was 0.93 log2 enrichment (interaction score).

Which binding signal does the source give for “GGCUAGAACUAGUGGAUCCCCCGGCGCCCGGCGGCUCGAGCCCGGGUAAGUGUAUAUAGUCUGCAUGCCGCCGGGCGCCAUGCCUGCAGGUCGACUCUAGAAAACAUG” here?
Its binding signal is 2.46 log2 enrichment (interaction score).
